Targets with a hit are over-represented here; the source holds about 7,900 in all. About 0.6% of all pairs of compound and target were hits. A number with no mark means an inactive call.
Tests used:
Assay in all cases: log2 fold change, soluble protein after heating vs DMSO (PISA); higher = thermal stabilisation; K562 cells, 10 uM, 30 min; active = over 0.2 and 3.5 SD of the protein, either way, in both replicates (recomputed)
[1] = compound: CS(=O)(=O)c1ccc(-c2cnc(N)c(C(=O)Nc3ccccc3)n2)cc1
Procedure, shortened: (§1)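 Quantification of soluble protein used TMTpro 16plex LC-MS/MS, with channel sums equalised. Samples were the supernatant after 21,000xg for 90 min of pooled aliquots from K562 cells (2×10^6 cells/mL) treated with 10 μM compound for 30 min, heated for 3 min over 48°C-58°C, and extracted in PBS with 0.5% NP-40 at 4°C. Values, from duplicates, describe thermal stability against control samples on a log2 fold-change scale.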

crizotinib = compound: C[C@@H](Oc1cc(-c2cnn(C3CCNCC3)c2)cnc1N)c1c(Cl)ccc(F)c1Cl [crizotinib]
Procedure, shortened: as §1

[2] = compound: C[C@@H]1COCCN1C2=NC(=NC(=C2)C3(CC3)S(=O)(=O)C)C4=C5C=CNC5=CC=C4
Procedure, shortened: as §1

[3] = compound: C[C@H](C1=CC=C(C=C1)C(=O)NC2=C3C=CNC3=NC=C2)N
Procedure, shortened: as §1

duvelisib = compound: C[C@H](Nc1ncnc2nc[nH]c12)c1cc2cccc(Cl)c2c(=O)n1-c1ccccc1 [duvelisib]
Procedure, shortened: as §1

gandotinib = compound: Cc1cc(Nc2cc(CN3CCOCC3)c3nc(C)c(Cc4ccc(Cl)cc4F)n3n2)n[nH]1 [gandotinib]
Procedure, shortened: as §1

tozasertib = compound: Cc1cc(Nc2cc(N3CCN(C)CC3)nc(Sc3ccc(NC(=O)C4CC4)cc3)n2)n[nH]1 [tozasertib]
Procedure, shortened: as §1

[4] = compound: Cc1cc(SCc2sc(-c3ccc(C(F)(F)F)cc3)nc2C)ccc1OCC(=O)O
Procedure, shortened: as §1

doramapimod = compound: Cc1ccc(-n2nc(C(C)(C)C)cc2NC(=O)Nc2ccc(OCCN3CCOCC3)c3ccccc23)cc1 [doramapimod]
Procedure, shortened: as §1

ispinesib = compound: Cc1ccc(C(=O)N(CCCN)[C@@H](c2nc3cc(Cl)ccc3c(=O)n2Cc2ccccc2)C(C)C)cc1 [ispinesib]
Procedure, shortened: as §1

Sequence of UniProt P17980 (P17980 whole entry, looked up): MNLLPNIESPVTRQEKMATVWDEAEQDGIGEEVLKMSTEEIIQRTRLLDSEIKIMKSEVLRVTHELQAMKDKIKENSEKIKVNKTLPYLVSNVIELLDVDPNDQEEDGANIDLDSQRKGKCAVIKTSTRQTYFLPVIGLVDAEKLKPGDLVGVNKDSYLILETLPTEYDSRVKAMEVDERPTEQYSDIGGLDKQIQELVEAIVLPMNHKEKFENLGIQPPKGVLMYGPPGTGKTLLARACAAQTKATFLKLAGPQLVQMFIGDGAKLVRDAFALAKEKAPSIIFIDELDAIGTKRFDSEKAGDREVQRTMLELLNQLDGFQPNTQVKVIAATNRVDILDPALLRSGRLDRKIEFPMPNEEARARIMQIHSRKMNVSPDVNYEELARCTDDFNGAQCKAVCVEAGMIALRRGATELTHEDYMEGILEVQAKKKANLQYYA
Sequence of UniProt Q8N4L2 (Q8N4L2 whole entry, looked up): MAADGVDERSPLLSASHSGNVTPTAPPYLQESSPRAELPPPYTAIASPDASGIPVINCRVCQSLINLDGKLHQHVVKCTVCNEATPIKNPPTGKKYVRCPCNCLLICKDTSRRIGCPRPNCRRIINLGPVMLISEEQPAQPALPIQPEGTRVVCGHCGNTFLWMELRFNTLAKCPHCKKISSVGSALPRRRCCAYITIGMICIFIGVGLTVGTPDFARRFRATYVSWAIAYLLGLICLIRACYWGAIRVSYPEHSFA
Sequence of UniProt P25788 (P25788 whole entry, looked up): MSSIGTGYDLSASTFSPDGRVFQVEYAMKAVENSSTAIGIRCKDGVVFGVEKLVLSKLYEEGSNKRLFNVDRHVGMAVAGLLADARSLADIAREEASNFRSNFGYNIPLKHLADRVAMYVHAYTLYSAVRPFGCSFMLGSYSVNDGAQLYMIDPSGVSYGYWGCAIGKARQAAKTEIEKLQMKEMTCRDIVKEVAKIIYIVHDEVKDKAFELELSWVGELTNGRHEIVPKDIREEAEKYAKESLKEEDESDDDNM
Sequence of UniProt P06737 (P06737 whole entry, looked up): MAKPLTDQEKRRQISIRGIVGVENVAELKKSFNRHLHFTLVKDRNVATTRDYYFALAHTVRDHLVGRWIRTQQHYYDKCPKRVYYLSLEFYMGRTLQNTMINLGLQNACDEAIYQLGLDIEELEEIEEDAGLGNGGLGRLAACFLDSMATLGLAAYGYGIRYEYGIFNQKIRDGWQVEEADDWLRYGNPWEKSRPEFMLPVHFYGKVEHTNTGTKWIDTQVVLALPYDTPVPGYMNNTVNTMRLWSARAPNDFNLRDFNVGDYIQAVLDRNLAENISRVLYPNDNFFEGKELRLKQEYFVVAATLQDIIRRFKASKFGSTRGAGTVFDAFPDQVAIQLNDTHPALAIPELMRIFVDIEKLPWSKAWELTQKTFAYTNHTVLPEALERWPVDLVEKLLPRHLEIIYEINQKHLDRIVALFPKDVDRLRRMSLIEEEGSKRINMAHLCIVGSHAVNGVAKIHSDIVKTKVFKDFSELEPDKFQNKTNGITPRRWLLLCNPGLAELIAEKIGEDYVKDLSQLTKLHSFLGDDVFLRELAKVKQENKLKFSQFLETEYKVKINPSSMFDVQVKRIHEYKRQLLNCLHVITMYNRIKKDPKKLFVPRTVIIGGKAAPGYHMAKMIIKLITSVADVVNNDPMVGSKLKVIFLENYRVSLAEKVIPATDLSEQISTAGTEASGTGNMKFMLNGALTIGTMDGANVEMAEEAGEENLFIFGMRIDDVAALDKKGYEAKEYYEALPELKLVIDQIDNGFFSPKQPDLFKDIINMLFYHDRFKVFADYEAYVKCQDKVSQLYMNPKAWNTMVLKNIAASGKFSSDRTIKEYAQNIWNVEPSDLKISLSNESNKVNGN
Sequence of UniProt Q99575 (Q99575 whole entry, looked up): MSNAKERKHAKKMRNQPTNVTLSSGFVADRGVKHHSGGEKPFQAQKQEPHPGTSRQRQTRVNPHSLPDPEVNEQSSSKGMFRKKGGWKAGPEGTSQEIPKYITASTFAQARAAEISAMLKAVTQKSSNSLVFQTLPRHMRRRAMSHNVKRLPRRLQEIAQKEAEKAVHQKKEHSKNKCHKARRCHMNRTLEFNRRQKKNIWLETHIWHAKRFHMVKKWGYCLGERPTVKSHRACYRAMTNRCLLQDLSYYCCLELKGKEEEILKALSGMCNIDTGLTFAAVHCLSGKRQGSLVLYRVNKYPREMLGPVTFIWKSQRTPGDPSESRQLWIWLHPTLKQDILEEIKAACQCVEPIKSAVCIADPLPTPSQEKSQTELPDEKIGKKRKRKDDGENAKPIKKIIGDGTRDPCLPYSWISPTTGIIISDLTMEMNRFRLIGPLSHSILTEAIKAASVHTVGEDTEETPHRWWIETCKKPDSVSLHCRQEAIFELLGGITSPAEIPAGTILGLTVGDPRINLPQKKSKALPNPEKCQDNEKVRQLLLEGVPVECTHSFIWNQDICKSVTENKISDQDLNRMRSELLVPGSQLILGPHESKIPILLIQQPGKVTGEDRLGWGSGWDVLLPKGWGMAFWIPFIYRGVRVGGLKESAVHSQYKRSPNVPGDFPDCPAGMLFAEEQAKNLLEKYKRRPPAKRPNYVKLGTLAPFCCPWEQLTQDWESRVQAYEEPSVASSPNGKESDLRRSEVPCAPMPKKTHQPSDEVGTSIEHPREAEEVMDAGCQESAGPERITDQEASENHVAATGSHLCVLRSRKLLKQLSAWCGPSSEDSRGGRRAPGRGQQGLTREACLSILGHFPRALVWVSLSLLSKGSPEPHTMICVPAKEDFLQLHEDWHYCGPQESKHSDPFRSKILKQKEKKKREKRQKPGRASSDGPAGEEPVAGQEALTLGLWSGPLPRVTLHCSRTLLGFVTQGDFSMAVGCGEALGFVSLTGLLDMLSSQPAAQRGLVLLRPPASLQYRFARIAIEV
Sequence of UniProt Q13131 (Q13131 whole entry, looked up): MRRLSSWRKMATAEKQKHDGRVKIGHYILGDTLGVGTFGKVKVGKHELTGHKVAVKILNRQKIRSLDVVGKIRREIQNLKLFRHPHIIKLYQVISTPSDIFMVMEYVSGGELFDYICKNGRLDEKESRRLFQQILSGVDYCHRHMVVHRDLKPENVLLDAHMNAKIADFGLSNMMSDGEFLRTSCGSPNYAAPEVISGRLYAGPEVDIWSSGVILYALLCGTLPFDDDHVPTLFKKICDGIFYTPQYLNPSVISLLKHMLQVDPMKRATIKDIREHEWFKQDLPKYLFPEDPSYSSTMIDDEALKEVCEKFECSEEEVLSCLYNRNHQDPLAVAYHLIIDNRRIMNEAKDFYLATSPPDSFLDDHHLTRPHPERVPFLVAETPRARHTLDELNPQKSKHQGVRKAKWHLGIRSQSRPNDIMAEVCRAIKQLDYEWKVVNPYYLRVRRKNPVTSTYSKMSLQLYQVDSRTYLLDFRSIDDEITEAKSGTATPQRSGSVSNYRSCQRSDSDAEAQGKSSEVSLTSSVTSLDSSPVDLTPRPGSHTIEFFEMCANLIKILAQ
Sequence of UniProt Q9Y3E5 (Q9Y3E5 whole entry, looked up): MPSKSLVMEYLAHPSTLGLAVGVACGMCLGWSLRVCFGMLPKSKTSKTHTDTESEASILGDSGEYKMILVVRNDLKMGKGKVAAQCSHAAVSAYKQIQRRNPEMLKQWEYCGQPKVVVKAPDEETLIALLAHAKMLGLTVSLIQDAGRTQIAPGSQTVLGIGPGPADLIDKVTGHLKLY

| Target | log2 fold change [1] | log2 fold change (crizotinib) | log2 fold change [2] | log2 fold change [3] | log2 fold change (duvelisib) | log2 fold change (gandotinib) | log2 fold change (tozasertib) | log2 fold change [4] | log2 fold change (doramapimod) | log2 fold change (ispinesib) |
| --- | --- | --- | --- | --- | --- | --- | --- | --- | --- | --- |
| POLR2D (UniProt O15514) | 0.006 | 0.192 | -0.08 | 0.038 | 0.065 | 0.158 | -0.012 | -0.068 | -0.024 | 0.017 |
| PYGL (UniProt P06737) | -0.122 | 0.003 | 0.026 | -0.019 | 0.03 | 0.013 | -0.022 | -0.023 | 0.001 | 0.015 |
| PSMD8 (UniProt P48556) | 0.034 | 0.011 | -0.053 | 0.156 | -0.016 | 0.002 | 0.008 | 0.059 | 0.028 | 0.015 |
| PARL (UniProt Q9H300) | -0.004 | -0.036 | 0.186 | -0.011 | 0.03 | 0.025 | -0.017 | -0.035 | -0.009 | -0.193 |
| PDS5A (UniProt Q29RF7) | 0.03 | -0.383 | 0.063 | 0.043 | 0.053 | -0.099 | 0.117 | 0.182 | -0.057 | -0.127 |
| POP1 (UniProt Q99575) | -0.034 | 0.02 | -0.023 | -0.05 | -0.005 | 0.012 | 0.009 | -0.041 | 0.016 | 0.039 |
| PRKACB isoform 2 (UniProt P22694) | -0.009 | -0.145 | 0.033 | -0.039 | 0.009 | -0.091 | -0.02 | 0.047 | 0.028 | -0.043 |
| PEX16 isoform 2 (UniProt Q9Y5Y5) | -0.001 | -0.142 | 0.052 | -0.072 | 0.096 | -0.104 | 0.018 | 0.057 | 0.106 | -0.23 |
| PPP1R12A (UniProt O14974) | -0.054 | -0.351 | -0.039 | -0.885 (active) | 0.065 | 0.021 | 0.011 | 0.029 | -0.054 | -0.1 |
| PBK (UniProt Q96KB5) | 0.048 | -0.046 | 0.051 | 0.134 | 0.006 | -0.136 | 0.109 | 0.157 | 0.015 | -0.066 |
| PRKAA1 isoform 2 (UniProt Q13131) | 0 | -0.156 | -0.007 | -0.011 | 0.055 | -0.235 (active) | -0.044 | -0.036 | -0.019 | -0.003 |
| PLCB3 (UniProt Q01970) | 0 | -0.07 | 0.014 | 0.013 | 0.019 | 0.031 | 0.041 | 0.034 | 0.014 | -0.078 |
| PRKAR1A (UniProt P10644) | 0.209 | 0.259 | 0.03 | 0.173 | 0.208 | 0.139 | 0.041 | 0.001 | 0 | -0.06 |
| PSMC3 (UniProt P17980) | 0.002 | 0.012 | -0.098 | 0.067 | -0.048 | 0.027 | 0.024 | 0.011 | 0.017 | -0.024 |
| PRMT7 (UniProt Q9NVM4) | 0.063 | -0.142 | 0.075 | 0.083 | 0.037 | 0.067 | 0.01 | 0.12 | 0.038 | 0.065 |
| PSME4 (UniProt Q14997) | 0.036 | -0.161 | 0.013 | 0.052 | 0.02 | -0.082 | -0.078 | 0.093 | 0.045 | -0.09 |
| PSMA3 (UniProt P25788) | 0.011 | 0.052 | -0.012 | -0.117 | -0.074 | 0.054 | 0.046 | 0.007 | 0.018 | -0.002 |
| RAB11FIP1 (UniProt Q6WKZ4) | -0.071 | -0.096 | -0.001 | -0.038 | 0.004 | -0.01 | 0.057 | -0.003 | 0.047 | -0.251 (active) |
| PRKCG (UniProt P05129) | 0.078 | -0.005 | 0.188 | 0.028 | 0.244 | -0.149 | -0.04 | 0.11 | -0.029 | 0 |
| QKI (UniProt Q96PU8) | -0.057 | 0.075 | 0.046 | -0.079 | 0.032 | -0.093 | 0.027 | 0.034 | 0 | -0.034 |
| PIGT (UniProt Q969N2) | 0.033 | 0.023 | -0.017 | 0.005 | -0.045 | -0.029 | 0.029 | 0.047 | 0.036 | 0 |
| PSMD11 (UniProt O00231) | 0.036 | -0.024 | -0.035 | 0.074 | -0.04 | 0.046 | 0.08 | 0.07 | 0.013 | 0.045 |
| PLEKHM2 (UniProt Q8IWE5) | 0.023 | -0.162 | 0.02 | -0.047 | 0.044 | -0.06 | 0.144 | 0.04 | 0.064 | -0.02 |
| PRKCA (UniProt P17252) | -0.023 | -0.081 | 0.044 | -0.041 | 0.158 | -0.227 | -0.052 | 0.232 | 0.01 | -0.112 |
| PGK2 (UniProt P07205) | 0.016 | 0.029 | 0.075 | -0.002 | 0.062 | 0.078 | -0.033 | -0.093 | -0.109 | 0.024 |
| PTRH2 (UniProt Q9Y3E5) | 0.02 | 0.081 | 0.061 | -0.098 | 0.051 | -0.02 | 0.001 | -0.001 | -0.074 | 0.181 |
| PIP4P2 (UniProt Q8N4L2) | -0.057 | -0.3 (active) | 0.013 | -0.058 | 0.068 | 0.017 | -0.041 | 0.013 | -0.032 | -0.569 (active) |
| PHKA1 (UniProt P46020) | -0.036 | -0.05 | -0.048 | 0.189 | -0.074 | -0.015 | 0.279 | 0.075 | 0.037 | -0.07 |
| PDE12 (UniProt Q6L8Q7) | 0.047 | 0.032 | 0.088 | -0.133 | 0.069 | 0.027 | -0.007 | 0 | -0.027 | 0.065 |
| PCID2 (UniProt Q5JVF3) | 0.157 | -0.171 | -0.138 | 0.246 | -0.02 | -0.149 | -0.028 | 0.058 | -0.005 | -0.096 |

— the supplement of paper PMC10849652
